This note sets out measurements from ChEMBL document CHEMBL4888484, “Replenishing the malaria drug discovery pipeline: Screening and hit evaluation of the MMV Hit Generation Library 1 (HGL1) against asexual blood stage Plasmodium falciparum ,using a nano luciferase reporter read-out” (2022).

About 410 (8.5%) of roughly 4,800 compounds showed an effect of 50% or more. The sample holds strong results, similar compounds and a random draw of the others, so the mix is not that of the screen.

The test system of this assay is Plasmodium falciparum. In words: Confirmatory screen in NF54 pLDH assay, in single point, at 2uM, 72h. To be noted: timepoint 72 hour. The class given is functional, Erythrocyte.
As to `COC(=O)c1cccc(C#Cc2cccc(NC(=O)c3cnc(C)cn3)c2)c1`, the “% Inhibition” value was -9%.

Regarding `COc1cc(C(=O)NC(C)(C)c2c(C)noc2C)on1`, the “% Inhibition” value was found to be 7%.

With `COc1cccc(-c2nn(-c3nc(-c4ccccc4)cc(C(F)(F)F)n3)c(-c3cccc(OC)c3)c2Cl)c1`, the “% Inhibition” value is given as 35%.

For `O=C(Nc1cccc(OCCn2cncn2)c1)[C@@H]1CCCc2ccccc21`, the “% Inhibition” value is -19%.

Regarding `CC(C)C(NC(=O)c1ccccc1F)C(=O)NC1CCC(N(C)C)C1` (configuration not stated), the “% Inhibition” value is -9%.

Turning to `NC(=O)COCC(=O)Nc1ccccc1`, the “% Inhibition” value is given as -9%.

For `C[n+]1ccc(-c2ncc(-c3ccccc3)o2)c2ccccc21`, the “% Inhibition” value is listed as 62%.

Regarding `CN1CCN(c2nc(O)c3c(n2)NC(=O)C[C@H]3c2c(F)cccc2Cl)CC1`, the “% Inhibition” value is -6%.

Consider `O=C(c1cccc2cc[nH]c12)N(CC1CC1)C1CC1`, for which the “% Inhibition” value is on record as 12%.

With `O=C(NC[C@H](O)c1ccc(Cl)s1)c1ccsc1`, the “% Inhibition” value turned out to be 2%.

In the case of `Cc1cnc(CC[C@H]2CCCN2C(=O)CCn2ccnc2)n1C`, the “% Inhibition” value was found to be 7%.

Turning to `C[C@@H](CNc1ncc(C(=O)N2CCOCC2)cc1Cl)c1nncn1C`, the “% Inhibition” value stood at -9%.

For the compound `Nc1nccnc1C(=O)Nc1c(-c2ccccc2)ncn1C1CC1`, the “% Inhibition” value is recorded as 3%.

`O=S(=O)(c1cccc(F)c1)c1cnc2c(F)cccc2c1-c1cccc(F)c1`: the “% Inhibition” value is reported as -3%.

With `CCNc1ccnc(NCc2nc(-c3cccc(F)c3)c(-c3ccccn3)[nH]2)n1`, the “% Inhibition” value turned out to be 22%.

Consider `CCC(CC)C(=O)Nc1cc(C2CC2)nn1-c1nc(-c2ccccc2)cc(=O)[nH]1`, for which the “% Inhibition” value amounted to 45%.

Turning to `Cc1ccc(S(=O)(=O)Cc2nc(-c3ccc(C(=O)Nc4ccc(C)cc4Cl)cc3)oc2C)cc1`, the “% Inhibition” value was 14%.

In the case of `COc1ccsc1S(=O)(=O)N(CCN(C)C)C1CCCC1`, the “% Inhibition” value is -9%.

For `Cc1cccc(NC(=O)CCC(=O)OCC(F)(F)C(F)F)c1C`, the “% Inhibition” value is recorded as 1%.

Regarding `Cc1ccccc1[C@H]1CC(=O)Nc2c1c(C)nn2-c1nncc(-c2ccc(Cl)cc2)n1`, the “% Inhibition” value was 15%.

On to `C[C@]1(CCc2ccc(O)cc2)Nc2ccccc2-c2nc(=O)c(-c3ccc(F)cc3)nn21`, for which the “% Inhibition” value was found to be -12%.

For `COC(=O)c1c(NC(C)=O)c2cc(NC3CCOCC3)cnc2n1CCc1ccc(OC)cc1`, the “% Inhibition” value is 61%.

With `Cc1n[nH]c(C)c1NC(=O)CN1CC(C)OC(C)C1` (configuration not stated), the “% Inhibition” value turned out to be -7%.

With `Cc1c(-c2nn(-c3nc(C4CC4)cc(C(F)(F)F)n3)c(-c3cnn(C)c3C)c2Cl)cnn1C`, the “% Inhibition” value is 14%.

For `Cc1ccc(CS(=O)(=O)NC(=O)N2CCC(c3ccccc3)CC2)cc1`, the “% Inhibition” value is on record as 10%.

As for `Cc1nnc(CNC(=O)Nc2cccc3c4c(oc23)CCCC4)o1`, the “% Inhibition” value came to 72%.

Consider `Cc1oc(-c2ccn[nH]2)cc1S(=O)(=O)Nc1cccc(Cl)c1`, for which the “% Inhibition” value was 4%.

Take `CC(C)c1cc(=O)[nH]c(-n2nc(C3CC3)cc2NC(=O)Cc2ccc(Cl)cc2)n1`: the “% Inhibition” value was determined as 67%.

Take `O=C(Nc1onc2c1CCC2)c1ccc2ccccc2c1`: the “% Inhibition” value is recorded as 41%.

Consider `CCC1CC(CC(=O)NS(=O)(=O)c2ccnn2C)CCO1` (configuration not stated), for which the “% Inhibition” value came out at 0%.

Take `O=C(Nc1ccc(F)cc1)c1c(-c2ccc(Cl)cc2)nc2n1CCS2(=O)=O`: the “% Inhibition” value is listed as -4%.

For the compound `COc1ccccc1N1CCN(Cc2nc3ccccc3c(=O)n2-c2ccc(F)cc2)CC1`, the “% Inhibition” value turned out to be 12%.

As for `CN(CCNC(=O)CCc1cn(-c2ccccc2)nc1-c1ccc2c(c1)OCO2)C1CCCCC1`, the “% Inhibition” value is on record as 49%.

On to `O=C(CN1CCC[C@H]1C1CCCC1)NCC1CCCCC1`, for which the “% Inhibition” value came out at 61%.

In the case of `c1ccc(-c2cn(-c3ccccc3)c3ncnc(N4CCCC4)c23)cc1`, the “% Inhibition” value was 13%.

On to `Clc1ccc(COc2ccc(Cl)cc2CNCCCn2ccnc2)c(Cl)c1`, for which the “% Inhibition” value is recorded as 100%.

For `FC(F)(F)c1nnc(NCc2cncs2)s1`, the “% Inhibition” value was determined as -7%.

As for `Cc1ccc(C)c(S(=O)(=O)NCCNc2ccc(Nc3ccncc3)nn2)c1`, the “% Inhibition” value came out at 29%.

In the case of `CCC1=NN2C(=NC(C(=O)O)=C[C@H]2c2ccc(O)cc2)N1`, the “% Inhibition” value is given as -3%.

Take `Cc1noc([C@H]2CCCN(C(=O)c3cc4c(s3)CCC4)C2)n1`: the “% Inhibition” value is given as -5%.

As to `O=C(Nc1cccnc1)c1ccc(-c2ccc(Cl)c(Cl)c2)o1`, the “% Inhibition” value was found to be 89%.

In the case of `C[C@H]1CN(Cc2ccccc2)CC2(CCN(C(=O)N(C)C)CC2)O1`, the “% Inhibition” value was 10%.

As for `O=C(NC1CCCC1)N1CCN(c2nc3cccnc3n(Cc3ccccc3)c2=O)CC1`, the “% Inhibition” value was determined as 8%.

With `CNc1nc(Nc2ccc3c(c2)OCCO3)nc2ccccc12`, the “% Inhibition” value is listed as 103%.

Consider `Cc1cc(=O)[nH]c(-n2nc(C3CC3)cc2NC(=O)c2ccc(C(C)(C)C)cc2)n1`, for which the “% Inhibition” value was 52%.

Turning to `Cc1cccc(C)c1Oc1ccccc1NC(=O)CCc1nnc[nH]1`, the “% Inhibition” value was 4%.

Consider `Cc1cc(NC(=O)[C@H](C)OC(=O)c2ccc3c(c2)OCC(=O)N3)on1`, for which the “% Inhibition” value was found to be -19%.

As for `C[C@H]1C(=O)N(C)C[C@@H](CNS(=O)(=O)c2ccccc2)N1Cc1cccnc1`, the “% Inhibition” value amounted to 9%.

Turning to `O=C1c2ccccc2[C@@H](Nc2ccc3c(c2)OCCO3)N1c1ccccn1`, the “% Inhibition” value is -8%.

For the compound `COCc1cc2nn(CC(=O)Nc3ccc(F)cc3)c(=O)n2c(-c2ccccc2)n1`, the “% Inhibition” value is on record as -27%.

Turning to `CC(=O)N(CCN1CCOCC1)[C@H]1CCN(S(=O)(=O)c2cccc(Cl)c2)C1`, the “% Inhibition” value was 9%.

Turning to `Cc1cc(=O)[nH]c(-n2nc(C3CC3)cc2NC(=O)C(c2ccccc2)c2ccccc2)n1`, the “% Inhibition” value was 87%.

`CC1CCCC(C)C12NC(=O)N(CN1CCN(CCOc3ccccc3Cl)CC1)C2=O` (configuration not stated): the “% Inhibition” value is reported as 5%.

In the case of `Cc1c(Cl)cccc1C(=O)N1CCC[C@H](Cn2cncn2)C1`, the “% Inhibition” value is listed as 1%.

Take `Cc1cc(C)n(C(=O)CNC(=O)c2ccccn2)n1`: the “% Inhibition” value came to 14%.

For the compound `C[C@@H](C(=O)NCCN1CCCCC1)N1C(=O)COc2ccc(C(=O)COc3ccccc3Cl)cc21`, the “% Inhibition” value is listed as -20%.

For `Cc1cc(=O)n(CC(=O)Nc2ccc(Cl)c(C(F)(F)F)c2)c(-c2ccc(F)cc2)n1`, the “% Inhibition” value is on record as 0%.

Regarding `Cc1cc(=O)[nH]c(N2CCCCCC2)n1`, the “% Inhibition” value is 8%.

Take `Cc1nc(N2CCC(c3nc(-c4ccccc4)no3)CC2)c2c(C)noc2n1`: the “% Inhibition” value turned out to be 9%.

With `CC(C)(C)n1nc2nc(NCCN3CCCCC3)nc(-c3ccc(F)c(Cl)c3)c2c1N`, the “% Inhibition” value was determined as 76%.

Take `Cc1ccccc1CNC(=O)[C@H]1CCCN(c2nc3cccnc3n(Cc3ccccc3)c2=O)C1`: the “% Inhibition” value is listed as -6%.

As for `Cc1ccc(O)c(CNCC2(c3ccccc3Cl)CCOCC2)n1`, the “% Inhibition” value turned out to be 98%.

`CCc1ccc([C@H]2NCCc3[nH]cnc32)nc1`: the “% Inhibition” value was 24%.

`CCCC1(CNC(=O)Nc2nc(CS(C)(=O)=O)no2)CC1`: the “% Inhibition” value is given as 6%.

In the case of `Cc1cc(NCCc2nccn2C)ncn1`, the “% Inhibition” value was -4%.

Take `Cc1ccc(CCC(=O)N2CC[C@H](C)S(=O)(=O)CC2)s1`: the “% Inhibition” value is on record as 9%.

`Cc1nc2nnnn2c(C)c1C/C=C/c1ccccc1`: the “% Inhibition” value came out at 8%.

Take `CC(C)(C)C(=O)NCCNC(=O)c1ccccn1`: the “% Inhibition” value is 13%.

`COc1ccccc1OCC(=O)Nc1ccccc1-n1cnnc1C`: the “% Inhibition” value is given as 12%.

For the compound `Cc1cccc(NC(=O)Cn2ccc(C(=O)Nc3cccc(C)c3C)n2)c1C`, the “% Inhibition” value was -11%.

Consider `Cc1ccc(-c2ccnc3c(C(=O)N4CCOCC4)cnn23)cc1C`, for which the “% Inhibition” value was 2%.

For `COc1ccccc1CC(=O)N(c1nc(C)cs1)C1CC1`, the “% Inhibition” value turned out to be -8%.

As to `CNc1nccc(OCc2ccccc2)n1`, the “% Inhibition” value is 9%.

As for `COc1ccc([C@@H]2C=C(c3ccc(Cl)cc3)N=C3NC(NC(=O)c4ccccc4OC)=NN32)cc1`, the “% Inhibition” value turned out to be 89%.

In the case of `Cc1n[nH]c2ncc(NC(=O)c3ccc(CCC(F)(F)F)cc3)cc12`, the “% Inhibition” value is listed as 17%.

Take `C[C@](O)(CCc1ccccc1)C(=O)NCCc1ncc[nH]1`: the “% Inhibition” value was 6%.

With `Cn1c2cn(-c3ccc(F)cc3)c(-c3ccccc3)c2c(=O)n1-c1ccccc1`, the “% Inhibition” value came out at 6%.

Take `Cc1nnc(-c2ccccc2NC(=O)CCC2CCC(C)O2)o1` (configuration not stated): the “% Inhibition” value was -16%.

`O=C(C[C@H]1CCOC1)Nc1cc2ccc(Br)cn2n1`: the “% Inhibition” value is listed as 11%.

`CCc1nn(C)cc1CN(Cc1cccc(O)c1)C1CCC(O)CC1` (configuration not stated): the “% Inhibition” value is given as -8%.

`Cc1ccc(N2C[C@@H](c3nnc(NC(=O)Cc4ccc(Cl)cc4)o3)CC2=O)cc1`: the “% Inhibition” value is -18%.

For the compound `C[C@H](C(=O)NCC1CCN(Cc2ccccc2F)CC1)C1CCOCC1`, the “% Inhibition” value came to 3%.

Consider `CCCOc1ccc(Nc2cc(C)nc3ccc(Cl)cc23)cc1`, for which the “% Inhibition” value was 63%.

With `c1coc(CNc2nc(Nc3cccc4ccccc34)nc3ccccc23)c1`, the “% Inhibition” value is on record as 50%.

As for `C=CCN(CC=C)S(=O)(=O)c1ccc(S(=O)(=O)NC)cc1`, the “% Inhibition” value came out at -10%.

Consider `Cn1c(=O)c2c(nc3nc(N4CCOCC4)n(CC(=O)c4ccc(Cl)cc4)n32)n(C)c1=O`, for which the “% Inhibition” value is 0%.

Take `O=c1[nH]c(=O)n(Cc2cc(Cl)cc3c2OCOC3)cc1Cl`: the “% Inhibition” value is on record as 12%.

With `O=C(c1coc(-c2ccccc2)n1)N1CCc2cc(Br)ccc21`, the “% Inhibition” value is reported as 1%.

`COc1ccccc1C(=O)N1CCC([C@H](NC(=O)c2ccc3c(c2)OCO3)C(=O)NC(C)C)CC1`: the “% Inhibition” value was found to be 10%.

`Cc1cc(C(=O)N[C@@H](C)C(=O)N2CCCCC2)c2nc3n(c2n1)CCCCC3`: the “% Inhibition” value is 8%.

Turning to `Cc1cc(Br)cc(N[C@H](c2cccnc2)c2ncc[nH]2)c1`, the “% Inhibition” value was determined as 6%.

For `CC(C)(C)c1noc(OCc2cccc(C#N)c2)n1`, the “% Inhibition” value was determined as 14%.

In the case of `Cc1ccc(-c2ccnc3c(C(=O)NC4CC4)cnn23)cc1C`, the “% Inhibition” value was 4%.

Take `COc1ccc(C(=O)N2CC[C@H](c3nc(C4CCOCC4)no3)C2)cc1OC`: the “% Inhibition” value is on record as 11%.

Turning to `CN(CCN)c1ccc(Br)cc1C#N`, the “% Inhibition” value amounted to 9%.

As to `O=C(NC1CCCCC1)c1nn(-c2ccccc2)c(=O)c2ccccc12`, the “% Inhibition” value is reported as -12%.

On to `C=CCNC(=NC)NC1CCN(c2cc(OC)cc(OC)c2)CC1`, for which the “% Inhibition” value was 7%.

As to `CN(C)CCN(C)c1ccc(Br)cc1NCc1cncn1C`, the “% Inhibition” value is recorded as 39%.

For `Cc1cc(C(=O)N[C@@H](C)c2nnc3n2CCCCC3)c(C)s1`, the “% Inhibition” value is recorded as 3%.

On to `COc1ccc(C2=NC3=S(N2c2ccccc2)N(C(C)=O)C(C(Cl)(Cl)Cl)N3c2ccccc2)cc1` (configuration not stated), for which the “% Inhibition” value is recorded as 13%.

Take `CN(c1nc2c(cnn2C)c(=O)[nH]1)C1CCCC1c1ccc(C(F)(F)F)cc1` (configuration not stated): the “% Inhibition” value is 10%.

`CC(C)c1nc(C(=O)Nc2[nH]c(=O)ncc2F)cs1`: the “% Inhibition” value is on record as 83%.
